IL1B secr inh: qHTS for Inhibitors of Inflammasome Signaling: IL-1-beta AlphaLISA Primary Screen | THP-1 LPS/ATP IL-1B secretion, AlphaLISA, 16 h; hits give low values | activity change, % at 57.5 µM | 360,000 tested, 4.7% active | AID 743279, 2014; in the data active = activity change below about -50%; inconclusive = mostly about -30% to -49%
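Secreted IL-1B measured by AlphaLISA bead assay after 16 h compound exposure of THP-1 cells; compounds (final up to 57.5 uM) added 1 h before LPS (250 ng/mL) and ATP (1.25 mM) stimulation; lower signal means less secretion.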
HT1080 IDH1KD tx: qHTS for induction of synthetic lethality in tumor cells producing 2HG: qHTS for the HT-1080-IDH1KD cell line; HT-1080 IDH1 knockdown viability, ATP luminescence, 48 h; Potency, µM (series often up to 46.1 µM), inactives show at the top dose activity, negative = toxicity, actives largely listed as cytotoxic; 360,000 tested, 2% active;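 note: potency is the fitted concentration of half-maximal effect; 0% = DMSO wells and -100% = cell-free medium wells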
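HT-1080-IDH1KD cells (IDH1 knocked down), 750/well in RPMI with 5% FBS, treated with compound 48 h at 37 degrees C. Viability by CellTiter-Glo luminescence, normalised to DMSO and no-cell wells; concentration-response curves classed.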
TDP1 cell CPT: qHTS for Inhibitors of human tyrosyl-DNA phosphodiesterase 1 (TDP1): qHTS in cells in presence of CPT. chicken DT40 Tdp1-/-;hTDP1 cells + 20 nM CPT, ATP luminescence, 48 h. Potency, µM (highest dose often 46.2 µM), for inactives: at the top dose activity change, negative = growth inhibition, usual class: inhibitors. 420,000 tested, 12% active; note: potency is the fitted concentration of half-maximal effect; nearly all actives have a fitted effect of over 55% in size
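Cell growth measured by CellTiter-Glo luminescence after a minimum 48 h, 37 C compound exposure with 20 nM CPT in Tdp1-knockout DT40 cells stably expressing hTDP1, seeded 400/well; qHTS titration format.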
HT1080-NT tox: qHTS for induction of synthetic lethality in tumor cells producing 2HG: qHTS for the HT-1080-NT fibrosarcoma cell line; HT-1080-NT fibrosarcoma viability, CellTiter-Glo ATP luminescence, 48 h; 360,000 tested, 1.6% active; Potency, µM (top dose mostly 46.1 µM), inactives show at the highest dose activity, negative = less viability, most hits filed as cytotoxic; AID 686970, 2013;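 note: NT is the 2HG producing partner of a matched IDH1 knockdown line; potency is the fitted concentration of half-maximal effect; 0% = DMSO-treated cells and -100% = media-only wells without cells; nearly all actives have a fitted effect of over 55% in size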
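Read-out is CellTiter-Glo luminescence after 10 minutes at room temperature, following 48 hours' compound treatment of HT-1080-NT cells (750 cells/well, RPMI, 5% FBS, 37 degrees C).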
DT40 TDP1 no CPT: qHTS for Inhibitors of human tyrosyl-DNA phosphodiesterase 1 (TDP1): qHTS in cells in absence of CPT; Potency, µM (series often up to 46.2 µM), for inactives: at the top dose activity change, negative = growth inhibition, most hits filed as inhibitors; 420,000 tested, 15% active; DT40 Tdp1-/- hTDP1 cells, no CPT, ATP luminescence, 48 h; note: potency is the fitted concentration of half-maximal effect; nearly all actives have a fitted effect of over 55% in size
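Stably hTDP1-transfected Tdp1-null chicken DT40 cells were treated with library compounds minus camptothecin and grown for at least 48 hr at 37 °C, after which cellular ATP was quantified by luminescence.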
* = called active by the depositor; ? = inconclusive; · = no result shown; ! = not active in a repeat. Rows were chosen to be rich in hits. Some 19% of all compounds tested hit in one or more screens of this group. Unless noted, calls come from the whole dose curve; as a rule, active = well fitted curve in the direction sought with a large enough effect; inconclusive = small, poorly fitted or top-dose-only effect, or another doubt; inactive = no such curve, though single readings can be large; an effect the other way counts as inactive or inconclusive. Unless noted, % is set by controls: 0 for no effect and ±100 for the full control effect.

SMILES	IL1B secr inh	HT1080 IDH1KD tx	TDP1 cell CPT	HT1080-NT tox	DT40 TDP1 no CPT
COc1cccc2cc(/C(=N/O)c3ccccc3)oc12	-1	-3%	-18%	-5%	-15%
COc1ccc2sc(NC(=O)c3ccco3)nc2c1	8	-20%	?	?	-24%
Cc1ccc(S(=O)(=O)N(C)C[C@H]2Oc3ccc(NC(=O)C4CCCCC4)cc3C(=O)N([C@H](C)CO)C[C@H]2C)cc1	-69*	?	26µM*	?	21µM*
Cc1cccc(NC(=O)c2oc3ccccc3c2NC(=O)c2cc(=O)c3ccc(C)cc3o2)c1	·	·	10%	·	0%
CC(C)(C)c1ccc(/C=C(\c2nc3ccccc3[nH]2)S(=O)(=O)c2ccccc2)cc1	-96*	6.5µM*	23µM*	6.5µM*	?
CSc1ncccc1C(=O)N1CCCC(Nc2ccc(C)c(C)c2)C1 (stereo unspecified)	2	5%	?	-5%	-32%
COc1cc(OC)c(OC)cc1C=Cc1ccc2ccccc2n1	-19	?	16µM*	?	15µM*
CCOc1ccc(-c2nc(N)ncc2-c2ccccc2)c(O)c1	?	?	21µM*	?	15µM*
O=C(Nc1cccc(S(=O)(=O)NC2=NCCCCC2)c1)c1cc(-c2ccncc2)nc2ccccc12	?	3%	?	-4%	23µM*
C=C[C@](C)(O)CCC=C(C)C	·	·	0%	·	2%
OCCCN=c1cc(-c2ccccc2)oc2ccc(Cl)cc12	-102*	?	?	?	18µM*
Cc1ccc(C(=O)Nc2ccccn2)cc1S(=O)(=O)N1CCOCC1	7	1%	1%	0%	6%
C=CCn1c(O)c(N=Nc2ccccc2O)c2ccccc21	?	-23%	?	-14%	18µM*
CCCNC(=O)c1ccc(S(=O)(=O)c2ccc(OC)cc2)c([N+](=O)[O-])c1	-92*	?	5.2µM*	?	4.1µM*
CSc1ncc(C(=O)N2CCN(c3ccc(F)cc3)CC2)c(C)n1	·	·	-28%	·	-25%
O=C(CCn1cnc2ccccc21)N/N=C/c1ccccc1O	253	?	?	?	23µM*
COc1ccc(OCCSc2nc(N)cc(N)n2)cc1	0	-21%	-4%	-12%	?
CCOC(=O)c1c2n(c3c(NCc4ccccc4)ncnc13)CCCC2	-26	-19%	?	-21%	21µM*
COCCCNC(=O)C[C@@H]1C[C@@]2(C(=O)OC)CCCCC=C2N(Cc2ccc3c(c2)OCO3)C1=O	8	27%	?	19%	?
C[C@@H]1COC(=O)[C@@H](Cc2ccc(F)cc2)CC/C=C\C[C@@H](CC(=O)NCCO)C(=O)N1	15	8%	-4%	12%	0%
COc1ccc(S(=O)(=O)N2CCN(C(=O)c3ccc(NC(C)=O)cc3)CC2)cc1	-22	15%	1%	16%	15%
COC(=O)c1ccc(Cn2nc(-c3ccc(C)cc3)ccc2=O)cc1	10	3%	16µM*!	0%	?
Cc1ccc(C)c(-n2cc(CNCCCn3cccn3)c(-c3ccccc3)n2)c1	?	?	23µM*	21µM*	21µM*
Cc1ccc(C)c(Nc2nn3c(=O)c4ccc(C(=O)NCc5ccccc5)cc4nc3s2)c1	·	·	5.2µM*	·	7.3µM*

Source: PubChem
